Results published in PubChem BioAssay (NCATS).
Values joined by “and” are separate entries in the source; they are usually repeats but may differ in a detail not shown here. Equal values may be shown once. Results filed as inconclusive are left out. Active and inactive are the calls of the source. Unless noted, calls come from the whole dose curve; as a rule, active = well fitted curve in the direction sought with a large enough effect; inconclusive = small, poorly fitted or top-dose-only effect, or another doubt; inactive = no such curve, though single readings can be large; an effect the other way counts as inactive or inconclusive.

What was measured:
Tov112D = test: Primary qHTS to identify gynecologic anti-cancer compounds using libraries of approved drugs and bioactive compounds (AID 1345084); settings: Gynecologic cancer cell panel viability, ATPlite luminescence, 48 h; series mostly up to 57.5 µM; note: % is set by controls: 0 for no effect and ±100 for the full control effect; nearly all actives have a fitted effect of over 55% in size
Procedure, shortened: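 Cells, 1,000 per well, plated 16 h, then exposed 48 h at 37 C to compounds. Viability by ATPlite luminescence after 15 min at room temperature.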

[1] = Drug repurposing screens with cells derived from glioblastoma tumor samples (AID 1345199); settings: GBM patient neurospheres viability, ATP luminescence, 48 h; Potency: tumour line A unless noted; series mostly up to 45.9 µM; note: % is set by controls: 0 for no effect and ±100 for the full control effect; nearly all actives have a fitted effect of over 40% in size
Procedure, shortened: (§1)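 Four patient lines of CD133+ GBM neurospheres were screened at several concentrations; hits were retested in those lines plus three slower-growing GBM lines, using 48-hour treatment and ATP-based viability.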

astro = test: as above; settings: viability, ATP luminescence, 48 h; series mostly up to 45.9 µM
Procedure, shortened: as §1

[2] = biological target: Nuclear receptor subfamily 1 group I member 2 (Rattus norvegicus) (UniProt Q9R1A7); test: qHTS assay for small molecule activators of the rat pregnane X receptor (rPXR) signaling pathway (AID 651751; call rule not given here; note: 0% is about no effect); settings: rPXR reporter cells, luciferase (One-Glo), 24 h
[3] = qHTS assay for small molecule activators of the human pregnane X receptor (PXR) signaling pathway (AID 720659; call rule not given here; note: 0% is about no effect)

Sequence of Nuclear receptor subfamily 1 group I member 2 (Rattus norvegicus) (Q9R1A7 whole entry, looked up): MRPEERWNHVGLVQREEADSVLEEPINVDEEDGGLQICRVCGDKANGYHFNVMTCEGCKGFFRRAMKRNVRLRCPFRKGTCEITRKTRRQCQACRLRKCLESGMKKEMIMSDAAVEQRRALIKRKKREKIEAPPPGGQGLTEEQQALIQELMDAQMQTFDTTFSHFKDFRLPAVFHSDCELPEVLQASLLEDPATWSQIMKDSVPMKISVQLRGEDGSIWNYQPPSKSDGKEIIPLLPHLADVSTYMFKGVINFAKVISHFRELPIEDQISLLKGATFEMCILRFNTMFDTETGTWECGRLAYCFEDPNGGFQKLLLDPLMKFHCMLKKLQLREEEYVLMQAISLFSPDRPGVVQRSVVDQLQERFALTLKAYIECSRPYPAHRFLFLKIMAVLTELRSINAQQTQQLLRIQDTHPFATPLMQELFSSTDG

Nc1ccc(Cl)cc1
inactive: Potency (Tov112D) | Potency [1] | Potency (astro) | max response [2] 3.79% | outcome [3]

COC(C)(C)CCCC(C)C/C=C/C(C)=C/C(=O)OC(C)C (centres undefined)
inactive: Potency (Tov112D) | Potency (astro)

CC(C)(C)NC[C@H](O)c1ccc(O)cc1Cl
inactive: Potency (Tov112D) | Potency [1] | Potency (astro)

CC(O)CN1CCN(CC(=O)[O-])CCN(CC(=O)[O-])CCN(CC(=O)[O-])CC1.[Gd+3] (centres undefined)
inactive: Potency (Tov112D) | Potency [1] | Potency (astro)

O=C(O)c1cc(Oc2ccc(C(F)(F)F)cc2Cl)ccc1[N+](=O)[O-]
inactive: Potency (Tov112D) | Potency [1] | Potency (astro) | max response [2] 2.53% | outcome [3]

CCCCOC(=O)c1ccccc1C(=O)OCc1ccccc1
inactive: Potency (Tov112D) | Potency [1] | Potency (astro) | max response [2] 7.11% and 9.37%

O=C(O)COc1nc(Cl)c(Cl)cc1Cl
inactive: Potency (Tov112D) | Potency [1] | Potency (astro) | max response [2] -1.37%

C=CC(=O)NCNC(=O)C=C
inactive: Potency (Tov112D) | Potency [1] | Potency (astro) | max response [2] 1.16% and 0.492% | outcome [3]

CCCCCCCCc1ccc(O)cc1
inactive: Potency (Tov112D) | Potency [1] | Potency (astro) | max response [2] 3.32% and -2.12%

O=S(=O)(O)C(F)(F)C(F)(F)C(F)(F)C(F)(F)C(F)(F)C(F)(F)C(F)(F)C(F)(F)F
inactive: Potency (Tov112D) | Potency [1] | max response [2] 2.44% and 1.44% | outcome [3]

O=C(O)C(Cl)Cl
inactive: Potency (Tov112D) | Potency [1] | Potency (astro) | max response [2] 4.19% and -3.77% | outcome [3]

CCO/N=C(\CC)C1=C(O)CC(c2c(C)cc(C)cc2C)CC1=O (centres undefined)
inactive: Potency (Tov112D) | Potency [1] | Potency (astro)

CN[C@@H](C)[C@H](O)c1ccccc1
inactive: Potency (Tov112D) | Potency [1] | Potency (astro)

CCCCC(CC)COC(=O)c1ccccc1C(=O)OCC(CC)CCCC (centres undefined)
inactive: Potency (Tov112D) | Potency (astro)

O=[N+]([O-])c1ccc([As](=O)(O)O)cc1
inactive: Potency (Tov112D) | Potency [1] | Potency (astro)

OCCCBr
inactive: Potency (Tov112D) | Potency [1] | Potency (astro) | max response [2] -2.6% | outcome [3]

CS(=O)(=O)c1ccc(C(=O)C2C(=O)CCCC2=O)c([N+](=O)[O-])c1
inactive: Potency (Tov112D) | Potency [1] | Potency (astro) | max response [2] 1.13%

O=[N+]([O-])c1c(Cl)c(Cl)cc(Cl)c1Cl
inactive: Potency (Tov112D) | Potency [1] | Potency (astro) | max response [2] 3.25% | outcome [3]

CCOCCOC(C)=O
inactive: Potency (Tov112D) | Potency [1] | Potency (astro) | max response [2] -2.9% | outcome [3]

O=S(=O)(O)C(F)(F)C(F)(F)C(F)(F)C(F)(F)F
inactive: Potency (Tov112D) | Potency [1] | Potency (astro) | max response [2] -0.463% and -1.11%

CC(C)(C)C(O)C(Oc1ccc(Cl)cc1)n1cncn1 (centres undefined)
inactive: Potency (Tov112D) | Potency (astro)

Oc1ccc2c3c1O[C@H]1[C@@H](O)C=C[C@H]4[C@@H](C2)NCC[C@@]341
inactive: Potency (Tov112D) | Potency [1] | Potency (astro)

CCC1(CCC(C)C)C(=O)NC(=O)NC1=O
inactive: Potency (Tov112D) | Potency [1] | Potency (astro)

CCOP(=O)(NC(C)C)Oc1ccc(SC)c(C)c1 (centres undefined)
inactive: Potency (Tov112D) | Potency [1] | Potency (astro) | max response [2] 6.18% and 2.21%

Nc1c(Cl)c(Cl)c(Cl)c(Cl)c1Cl
inactive: Potency (Tov112D) | Potency [1] | Potency (astro) | max response [2] 0.456% | outcome [3]

O=C(O)CCCOc1ccc(Cl)cc1Cl
inactive: Potency (Tov112D) | Potency [1] | max response [2] 8.43% | outcome [3]

O=C(O)COc1ccccc1
inactive: Potency (Tov112D) | Potency [1] | Potency (astro) | max response [2] -3.8% | outcome [3]
